Test results: PubChem BioAssay (NCI)
The panel holds about 83,000 compounds, 20% with a hit somewhere; the sample as a whole holds those more often.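 In brief: 96-well plates, 48 h treatment, single concentration, percent growth endpoint.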 Calls of active or inactive are those of the source.

System: BT-549 breast
Test: NCI-60 one-dose screen, 48 h (100 = growth as untreated, 0 = no growth, -100 = all killed)
Details: 10 µM unless noted
Method: Growth inhibition of the BT-549 human tumor cell line is measured as a screen for anti-cancer activity. Cells are grown in 96 well plates and exposed to the test compound for 48 hours. Compounds are tested at a single concentration, which is 10^-5 M for most compounds. The reported endpoint is percent growth (GI% or GIPRCNT), where numbers from 0 - 100% represent growth inhibition, and numbers from -100% - 0 represent cell death. For example, a value of 40 represents 60% growth inhibition. A value of 0 means no net growth occurred over the course of the experiment. A value of -40 indicates 40% of cells at the beginning of the experiment died by the end of the experiment. A value of -100 means all cells are dead at the end of the experiment.
NCI-60 Human Tumor Cell Lines Screen was performed using the standard one-dose NCI protocol, which is described in more detail at https://dtp.cancer.gov/discovery_development/nci-60/default.htm.
Compounds with GIPRCNT values below 10 were considered active. Activity score was based on GIPRCNT using the following formula: […]
Score is 0 for GIPRCNT values of 100 or above, 50 for GIPRCNT values of 0, and 100 for GIPRCNT values of -100.

Row | SMILES | growth
1 | Cc1ccccc1NC(=O)c1sc2nc(C)c(C(=O)/C=C/c3ccccc3)cc2c1N | 21.5% (inactive)
2 | CN(C)CCCn1c2c(c3ncccc3c1=O)C(=O)c1ccccc1-2 | 67.3% (inactive)
3 | Nc1c(C(=O)Nc2ccncc2)sc2nc3c(cc12)CCCCCC3 | 69.4% (inactive)
4 | COc1cccc(NC(=O)Cn2cc(CN3CCN(c4ccnc5cc(Cl)ccc45)CC3)nn2)c1 | 77.2% (inactive)
5 | C=C1C(=O)O[C@H]2[C@H]1CC/C(COC(=O)CCSCCC(=O)OC/C1=C/CC[C@@]3(C)O[C@H]3[C@H]3OC(=O)C(=C)[C@@H]3CC1)=C\CC[C@@]1(C)O[C@@H]21 | -9.47% (active)
6 | COc1ccc(-c2cn(-c3cc(OC)c(OC)c(OC)c3)c(=O)n2C(C)=O)cc1 | 83.5% (inactive)
7 | Clc1ccc(CNc2c3ccccc3nc3ccccc23)cc1 | 70.9% (inactive)
8 | Oc1c(Cl)cc(Cl)c2ccc(Cn3cc(-c4cc(F)cc(F)c4)nn3)nc12 | 70.9% (inactive)
9 | Cc1ccc2c(n1)C(=O)c1[nH]c3ccccc3c1C2=O | 58.5% (inactive)
10 | O=C1/C(=C/c2ccc(Cl)cc2)COc2ccc(O)c(O)c21 | 5.45% (active)
11 | COC(=O)c1ccc2c(c1)C(=O)c1c-2n(CCCN)c(=O)c2cc([N+](=O)[O-])ccc12 | -100% (active)
12 | Clc1ccc(Nc2nnc(COc3ccccc3)c3ccccc23)cc1 | -9.97% (active)
13 | N#Cc1cnc(NCCc2ccncc2)nc1-n1cnc2ccccc21 | 48.5% (inactive)
14 | COc1ccc(C/C(C)=C(/c2ccc(OCCN3CCCCC3)cc2)c2ccc(OC(=O)NCc3ccccc3)cc2)cc1 | -76.4% (active)
15 | COc1ccc2cc(C(=O)c3coc4ccc(O)cc34)ccc2c1 | 94.2% (inactive)
16 | COCCn1cc(-c2nc(-c3cc4cccnc4n3CCOC)cs2)c2cc(OC)ccc21 | 57% (inactive)
17 | Clc1ccc(Sc2cnc(-c3ccccc3)o2)cc1 | 96.6% (inactive)
18 | Fc1cc(F)cc(C(c2c[nH]c3ccccc23)c2c[nH]c3ccccc23)c1 | 135% (inactive)
19 | CCOC(=O)c1cn2ncnc(Oc3ccc(NC(=O)NC4CCCCC4)c(Cl)c3)c2c1C | 90.4% (inactive)
20 | CC(C)CCC[C@@H](C)[C@H]1CC[C@H]2[C@@H]3CC=C4C[C@@H](C(C(=O)O)C(=O)O)CC[C@]4(C)[C@H]3CC[C@]12C | -22.6% (active)

Row | SMILES | growth
21 | O=S(=O)(NCCNc1nccc(-c2c(-c3cccc(F)c3)nc3occn23)n1)c1ccc(Br)cc1 | 103% (inactive)
22 | CC(=O)OC[C@]12CCC(C)(C)C[C@H]1[C@@]1(O)[C@H](O)C[C@@H]3[C@@]4(C)CCCNC(C)(C)[C@@H]4CC[C@@]3(C)[C@]1(C)CC2 | 111% (inactive)
23 | Cn1cc(-c2csc(-c3c[nH]c4ccc(Br)cc34)n2)c2cnccc21 | 7.16% (active)
24 | O=S(=O)(Nc1ccccc1)c1ccc(C2CC3(Cl)C(Cl)=C(Cl)C2(Cl)C3(Cl)Cl)cc1 (stereo not given) | 76.4% (inactive)
25 | CCn1c(=S)[nH]c2c(=O)n(C)c(=O)n(C)c21 | 92.6% (inactive)
26 | O=C1Nc2ccc(I)cc2C1=O | 80.1% (inactive)
27 | O=C1c2cccc3cccc(c23)C(=O)N1N1C(=O)c2cccc3c(N4CCOCC4)ccc(c23)C1=O | 87.2% (inactive)
28 | O=C(CCc1nnc(Cn2cnc3nc[nH]c3c2=O)o1)c1nc2ncccc2[nH]1 | 95.9% (inactive)
29 | O=C(c1cc2ccccc2o1)c1nn(-c2ccccc2)/c(=N/N=Cc2cn(-c3ccccc3)nc2-c2cc3ccccc3oc2=O)s1 | 108% (inactive)
30 | COc1cc(-c2nc(SCCC(C)C)nc(Nc3ccccc3Cl)c2C#N)cc(OC)c1OC | 88.4% (inactive)
31 | COC(C(=O)[C@@H](O)[C@@H](C)O)[C@@H]1Cc2cc3cc(O[C@H]4C[C@@H](O[C@H]5C[C@@H](O)[C@H](O)C(C)O5)[C@H](O)C(C)O4)cc(O)c3c(O)c2C(=O)[C@H]1O[C@H]1C[C@@H](O[C@H]2C[C@@H](O[C@H]3C[C@@H](OC)[C@H](O)C(C)O3)[C@@H](O)C(C)O2)[C@H](O)C(C)O1 (stereo not given in full) | 38.2% (inactive)
32 | C1=C(N2CCCC2)CCC1 | 113% (inactive)
33 | O=C(Nn1c2c(sc1=Nc1ccccc1)C(=O)c1ccccc1C2=O)c1cc2ccc1CCc1ccc(cc1)CC2 | 67.9% (inactive)
34 | CCOC(=O)/C=C1\S/C(=N\Nc2cc(=O)[nH]c3ccc(Cl)cc23)N(c2ccccc2)C1=O | 93.7% (inactive)
35 | COc1ccc(-c2nnc(-c3ccc4c(c3)nc(-c3ccncc3)n4C3CCCCC3)o2)cc1 | 54.6% (inactive)
36 | C=C(C)[C@@H]1CC[C@]2(C)[C@H](CC=C3[C@@H]4[C@H](C)[C@@H](C)CC[C@]4(CO)CC[C@]32C)[C@@]1(C)CCCN | 55.3% (inactive)
37 | O=C1/C(=C/c2ccc(Cl)c(Cl)c2)CN(C(=O)C(Cl)Cl)C/C1=C\c1ccc(Cl)c(Cl)c1 | -58.5% (active)
38 | N#CC1=C(N)Oc2c(sc3c(F)cccc23)C1c1ccc(F)cc1 (stereo not given) | 30.9% (inactive)
39 | CC(C)NC1CCC(Nc2ccnc3cc(Cl)ccc23)CC1 (stereo not given) | 88.8% (inactive)
40 | CC(C)(C)n1cc(-c2ccnc(NCCCNS(=O)(=O)c3ccc(F)cc3)c2)c(-c2cccc(F)c2)n1 | 50.2% (inactive)
